Measurements: ChEMBL document CHEMBL4513216, “Probing the Open Global Health Chemical Diversity Library for Multistage-Active Starting Points for Next-Generation Antimalarials” (ACS Infect Dis, 2020)
The whole screen tested about 68,000 compounds, of which about 2,700 (4%) showed an effect of 50% or more. The full list was thinned out, with strong results kept by preference.

Test system: Plasmodium berghei
Assay: Screen against P. berghei liver stage (PbLuc), transformed with Luciferase, at 2uM
Type: functional, HepG2
Settings: tested at 2 uM

SMILES | INHIBITION [%]
CCC=C(C)C(=O)NCc1ccnc(OC2CCOCC2)c1 | 4.54
COCCOc1ccc(NC(=O)N2CCOC(C(N)=O)C2)cc1F (stereo unspecified) | 29.89
Cc1occc1C(=O)N1CCn2c(COCC3CC3)cnc2C1C (stereo unspecified) | -5.65
Cc1nnc(CN2CCCC2c2ccc(Cl)c(Cl)c2)o1 (stereo unspecified) | -107.58
CCc1nc(C)c(-c2nccn2CC2CCN(C3CCCC3)CC2)[nH]1 | 56.81
O=C(O)c1c(-c2cccnc2)ncc2c1CCN(CC1CCOC1)C2 (stereo unspecified) | 21.13
CNc1nc(CNC(=O)Nc2cccc(Cl)c2OC)cs1 | -4.43
c1ccc2cc(OCCN3CCn4c(nnc4C4CC4)C3)ccc2c1 | 18.31
CN(C)S(=O)(=O)c1csc(C(=O)N2CCC(C(N)=O)CC2)c1 | -0.24
CC(CCN1CCOCC1)NC(=O)c1cccc(C(F)(F)F)c1F (stereo unspecified) | 18.37
CN1C[C@@H](NC(=O)C(C)(C)C)C[C@H]1C(=O)NCc1ncc[nH]1 | 67.85
COc1cccc(Cn2c(C)c(C)oc2=O)c1OC | 23.87
O=C(COCc1ccco1)Nc1cc(C(F)(F)F)c[nH]c1=O | 66.2
CCN(CC)[C@@H]1CN(S(=O)(=O)c2cn(C)cn2)[C@@H]2CCCO[C@H]12 | 20.21
O=C1CC[C@H]2CN(Cc3ncc[nH]3)CC[C@H]2N1CC1CCNCC1 | 17.37
CCCc1cnc(C)nc1N1CCC(Cn2cc(CO)nn2)CC1 | 9.69
O=c1[nH]c(-c2ccccc2F)nc2c1CCNC2 | 1.4
Cc1noc(CNc2ccccc2C(=O)N2CCCC(O)C2)n1 (stereo unspecified) | 74.11
CCOc1ccc2[nH]c3c(N(C)CC4OCCO4)ncnc3c2c1 | 38.64
CC(C)C(C(=O)N1CCCN(c2nccs2)CC1)n1cncn1 (stereo unspecified) | 15.47
Cc1ccccc1N1CCCN(c2ccncn2)CC1 | 53.45
CN(C(=O)CC1=CCCCC1)C1CCCN(C2Cc3ccccc3C2)C1 (stereo unspecified) | -12.75

SMILES | INHIBITION [%]
O=S(=O)(c1ccccc1)N1CCC2(CCCN2Cc2ccc(Cl)cc2)C1 (stereo unspecified) | -28.17
N#CC1(C(=O)N2CCCN(Cc3cscn3)CC2)CCCCC1 | 7.71
CCO[C@H]1CO[C@@]2(CCCN(C(=O)c3ccc(OC)c(F)c3)C2)C1 | 52.36
CCn1ccnc1CN1CCN(CC(=O)NC(C2CC2)C2CC2)CC1 | 29.19
CCn1cncc1Cn1cccc(C(F)(F)F)c1=O | 10.1
COCCN1C[C@H]2CN(C(=O)C3CC3)CCN2C1=O | 14.65
Cc1cnc(N2CCc3cc(C(=O)O)c(N(C)C)nc3CC2)nc1 | -1.81
Cc1nonc1CN(C)Cc1nc(-c2cccc(F)c2F)oc1C | -25.82
COCCN(Cc1cnn(C)c1)Cc1ccc(C)o1 | 12.58
Cc1nc2c(c(NCC3Cc4ccccc4CN3C)n1)CCNCC2 (stereo unspecified) | 43.44
Cn1cc(N2CC3(CCN(Cc4ccccc4)CC3)OCC2=O)cn1 | 33.97
CCOc1ccccc1Nc1nc2c(C)nn(C)c2c(=O)n1C | -51.9
Cc1cncc(C(=O)N2CC[C@@]3(C[C@H](NS(C)(=O)=O)CCO3)C2)c1 | 17.83
Cc1nn(C)c(N2CCOCC2)c1CNC1CCN(C2CC2)CC1 | 24.65
NC(=O)CN1CC2(CCC1=O)CCN(Cc1ccc(Cl)c(F)c1)CC2 | 23.63
Cc1cc(C)c(CNC(=O)NCCCNc2ccccn2)c(=O)[nH]1 | 34.65
CCc1nnsc1C(=O)NC1CCN(CCOc2ccc(Br)cc2)CC1 | 62.51
Cc1cc(C(=O)N2CCC(c3nccn3Cc3ccncc3)CC2)no1 | 17.75
COc1ccc(CC(=O)N(C)c2cccnc2N(C)C)c(Cl)c1 | 54.29
CCn1c(Cn2cncn2)nnc1C1CCN(C2CCOCC2)CC1 | 50.32
CCOc1ccccc1CNC(=O)N1CCC(n2cncn2)CC1 | -111.08
Cc1nnc(SCC(=O)N2CCc3[nH]nc(C4CCC4)c3C2)o1 | 22.34

SMILES | INHIBITION [%]
CNc1cc(C2CCCN2C(=O)CCc2cnn(C)c2C)ccn1 (stereo unspecified) | 73.23
CN(C)c1nccc(N2CCO[C@H]3CN(Cc4ccsc4)C[C@H]32)n1 | -33.63
CCCn1nnnc1CN(c1ccc(N2CCOCC2)cc1)C(C)C | 36.28
COCCn1ccnc1C1CCN(C(=O)c2cccc(COC)n2)CC1 | -2.69
O=C(CC1CCc2ccccc21)NC1(C(=O)O)CCOCC1 (stereo unspecified) | 0.54
COc1cccc2c1N(Cc1noc(C3CC3)n1)CCC2 | -17.64
CC(Cn1cccn1)NCc1csc(Cc2ccccc2)n1 (stereo unspecified) | -44.51
Cc1noc(CCCC(=O)NC(C)c2ccc(Cl)s2)n1 (stereo unspecified) | 15.4
CC(=O)Nc1ccc(-n2cncn2)c(F)c1 | 8.5
CN(C)C(=O)COc1ccccc1CN1CCCC2(C1)CN(C)C(=O)O2 (stereo unspecified) | -38.26
CC(=O)Nc1ccc2c(c1)CN(C(=O)c1ccco1)CC2 | 33.08
CCOc1ccccc1C(=O)N1CCCC1c1ncc2c(n1)CCNC2 (stereo unspecified) | -2.7
O=C(c1cccc(-c2ccc(F)cc2)c1)N1CCCC(O)(CO)CC1 (stereo unspecified) | 35.7
CS(=O)(=O)NCc1cnc2n1CCN(Cc1ccoc1)CC2 | 50.17
CC(=O)c1ccc(F)cc1-c1cc(NCCO)nc2[nH]ccc12 | 6.85
COCc1nc(C(=O)NS(=O)(=O)c2cc(C)ccc2C)cs1 | 25.74
CC(Cn1cccn1)NC(=O)c1ccsc1 (stereo unspecified) | -18.04
Cc1cc(C)c(CNC(=O)CC2CCCO2)c(=O)[nH]1 (stereo unspecified) | -36.34
COc1ccc(C(=O)N2CCOCC2c2ccc(C)o2)cc1 (stereo unspecified) | 39.93
O=C(O)[C@H]1OCC(=O)N(Cc2cccc(F)c2)[C@@H]1c1ccc(Cl)cc1 | -4.48
OC1(CNc2ccc(Br)cn2)CCOCC1 | -58.79
COC(=O)c1cccn1C1CCN(C(=O)c2cn[nH]c2C)CC1 | 0.26

SMILES | INHIBITION [%]
Cn1cnc(S(=O)(=O)NCCN2CCCCCC2=O)c1Cl | 3.86
c1coc(CN2CCO[C@@]3(CCC[C@@H]3COCc3nccs3)C2)c1 | 54.25
CCc1ncncc1C(=O)N1CCCC(n2nc(C)nc2C)C1 (stereo unspecified) | -26.85
CC(C)(C)C(=O)NCCC(=O)NC(C)(C)c1ccc2c(c1)OCCO2 | -93.39
CSCC(CCO)NC(=O)c1cccc(C)c1Cl (stereo unspecified) | -5.44
O=C(NCc1cc[nH]n1)N1CCCC(N2CCCC2)C1 (stereo unspecified) | 51.94
CCC(C)(C)NC(=O)Cn1nnc(CN(C)C(=O)c2ccccc2)n1 | 2.49
CN(C(=O)c1cccc(NCc2cccs2)c1)C(C1CC1)C1CC1 | 29.41
COc1ccc(C2(C(=O)N3CC(c4cccnc4)C3)CC2(C)C)cc1 (stereo unspecified) | 60.13
Cc1nc(COc2ccc(CNCCn3cccn3)cc2)cs1 | 12.01
CCn1cc(NC(=O)C2CCN(Cc3noc(C4CC4)n3)CC2)cn1 | 66.2
CCN1CCN(c2ccc(CNC(=O)c3cnn(C)c3C)cn2)CC1 | 21.83
CNc1cc(C2CCCN2Cc2ccc(OCC(=O)O)cc2)ccn1 (stereo unspecified) | 29.06
COC(=O)[C@@H]1C[C@H](NC(=O)c2cc(=O)[nH]c3ccc(C)cc23)CN1C | 76.07
Cc1ncsc1CN1C[C@@H]2CCCO[C@@H]2[C@H](N(C)C(C)C)C1 | -10.13
Cc1cncc(C2CCCN(C(=O)c3ccc(C)[nH]c3=O)C2)n1 (stereo unspecified) | 17.71
CO[C@@H]1CC[C@H]2[C@H]1OCCN2CCOCc1ccccc1 | 3.11
Cc1ncsc1CCN(C)C(=O)c1ccc(CN2CCCCC2)cc1 | -20.75
CC(C)c1nnc2sc(CC3CN(Cc4ccccc4)CCO3)nn12 (stereo unspecified) | 23.33
COc1cccc(C2CC(=O)Nc3nc(N4CCCCC4)sc32)c1OC (stereo unspecified) | -18.15
CN1CCN(C)C2(CCN(Cc3ccsc3)CC2)C1=O | 59.5
Cc1nc(NCCSc2nnc(C)s2)c2cccnc2n1 | 21

SMILES | INHIBITION [%]
CCc1nc(CN2CCCN(C(=O)c3cccn3C)CC2)cs1 | -18.39
COCc1nc(C(=O)N2CCCC(n3ccnc3C)C2)cs1 (stereo unspecified) | 53.69
Cc1cnn(CC2CCCN2CC(=O)N(C)CCC#N)c1 (stereo unspecified) | -31.3
N#Cc1ccc(SCCOCCO)c(F)c1 | 53.63
Cc1cc(C(C)(O)CNC(=O)OC(C)(C)C)c(C)o1 (stereo unspecified) | 25.21
Cc1ccc2c(C)c(C(=O)NCc3csc(N)n3)oc2c1 | -27.36
Cc1cc(N2CCOC(C)(C(=O)N(C)C)C2)ncn1 (stereo unspecified) | 58.29
CN(C)S(=O)(=O)N1C[C@H]2CC[C@@H](C1)N(Cc1ccc(F)c(F)c1)C2 | 53.12
Cc1nsc(C(=O)NCCc2ccc(S(N)(=O)=O)cc2)n1 | -43.28
CC1CN(Cc2ccccc2)CCCN1CCS(C)(=O)=O (stereo unspecified) | -7.07
O=C(C1CN(CC2CC2)CC12CCOCC2)N1CCCC1 (stereo unspecified) | 31.41
CCN(C)C[C@@H]1CN(Cc2cnc3c(S(C)(=O)=O)cnn3c2)C[C@@H]1CO | 10.91
CCN1CC(C(=O)N(C)Cc2ccon2)CC1=O (stereo unspecified) | -26.32
O=C(CN1CCC(Nc2ncccn2)CC1)Nc1ccccc1 | 36.28
O=C1CC(c2ccccc2)c2c(n3ccsc3nc2=O)N1 (stereo unspecified) | 73.66
Cc1cc(C)c(OCC(=O)NS(=O)(=O)c2cccnc2)c(C)c1 | -76.17
N#Cc1ccc(OCC(O)CN2CCN(c3nccs3)CC2)cc1 (stereo unspecified) | 2.2
COc1ccc(Cc2ncc3c(n2)CN(C(=O)CO)C3)cc1 | 6.39
